Data taken from PubChem BioAssay (NCI).
About 83,000 compounds went through this panel and 20% of them were active in at least one assay; those are over-represented in the sample as a whole.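 For each line, cells grew in 96-well plates with the test compound present at a single concentration for 48 hours.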 Values without a mark were called inactive. Activity calls are given as the source filed them. How the source made its calls: active means growth percent below 10; inactive means the rest.

What follows are compounds tested on HL-60(TB) leukemia (assay: NCI-60 one-dose screen, 48 h (100 = growth as untreated, 0 = no growth, -100 = all killed)). Conditions: 10 µM unless noted.
In the case of `COc1ccc(OC)c(NC(=O)c2cc3oc4ccccc4c3cc2O)c1`, the growth is reported as 121%.
Work on `CCc1ccc(OC(=O)CCl)cc1` yielded a growth of 102%.
Compound `Cc1cc(C)c(-c2c(O)c(Br)c(-c3c(C)cc(C)c(Br)c3C)c(O)c2Br)c(C)c1Br` has a growth of 27.3%.
`CC[N+](CC)(CCOCCOCC[N+](CC)(CC)Cc1ccc([N+](=O)[O-])cc1)Cc1ccc([N+](=O)[O-])cc1` was tested, and the growth was 93.4%.
Work on `Nc1nc2c(s1)CCc1c-2c(Br)n(Cc2ccccc2)c1Br` yielded a growth of 51.6%.
`CC12O[C@H](C[C@@H](OC(=O)CCC(=O)O)[C@H]1O)n1c3ccccc3c3c4c(c5c6ccccc6n2c5c31)C(=O)NC4=O` was tested, and the growth was 66.7%.
`CCCCCCCCN(CCCCCCCC)C(=N)c1ccnc2ccccc12` was tested, and the growth was -68.5% (active).
For `C#CCNC(=O)CC[C@@H](C)[C@H]1CC[C@H]2[C@@H]3CC[C@@H]4CC(=O)CC[C@]4(C)[C@H]3CC[C@]12C`, the growth was -30% [100 µM] (active).
For `C=C(CNCCc1ccc(O)cc1)[C@@H]1CC[C@]2(CO)CC[C@]3(C)[C@H](CC[C@@H]4[C@@]5(C)CCC(=O)C(C)(C)[C@@H]5CC[C@]43C)[C@@H]12`, the growth was -41.5% (active).
In the case of `CCc1ccc(-c2cn3ccnc3c(-c3ccc4ncn(Cc5ccccc5)c4c3)n2)cc1`, the growth is reported as 60.4%.
`CC(=O)c1c(C)[nH]c(-c2nc3ccc(N4CCN(C)CC4)cc3[nH]2)c1-c1ccc(OCC2CCOCC2)cc1` was tested, and the growth was -12.9% (active).
`O=[N+]([O-])c1ccc(Oc2cccc3c(Oc4ccc([N+](=O)[O-])cc4[N+](=O)[O-])cccc23)c([N+](=O)[O-])c1` showed a growth of 99.9%.
